Assay results as given in the supplement of paper PMC10338343.

system: MILI (PIWIL2) piRISC loaded with L1MC piRNA (26 nt); experiment: pre-steady-state target cleavage rate (min^-1); guide: L1MC piRNA 5'p-UAACUAAAUACUAUGCAAGCUGUAGG; MIWI and MILI are mouse PIWI proteins and EfPiwi is from a freshwater sponge; tags in brackets are library labels; higher = faster piRNA-guided slicing of the target; settings: auxiliary factor: none (no GTSF1)
Method in brief: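 Active affinity-purified piRISC carrying one synthetic guide (1 nM) was mixed with a transcribed, DNA-blocked target RNA library […] in HEPES–potassium acetate buffer at 33 °C for 0–8 or 0–960 min, with or without 500 nM GTSF1 partner protein. Uncleaved targets were then sequenced and normalised to depth and to weakly complementary targets. Three trials were pooled, and k3 was capped at 0.0001 min^-1. A burst-and-steady-state fit was applied to obtain the pre-steady-state cleavage rate.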
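Also: 1 nM active piRISC with 0.1 nM target library at 33 °C single turnover.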

| Sequence | pre-steady-state target cleavage rate |
| --- | --- |
| UCCUGGAUCAGCUUGCAUUCUAUUUACAAA | < 0.0001 |
| UCCUGGAUGUCGAACCAUCAGUAUUUAGUUA | < 0.0001 |
| UCCUGGAUGUCGAAGCAUAGUAUUUGUUA | < 0.0001 |
| UCCUGGAUGUCGAACCAUACUAUUUAGUUA | < 0.0001 |
